According to the supplement of paper PMC8975748:
Structures can show the parent of a compound that is named as a salt.

tested on: Saccharomyces cerevisiae BY4741 SeMeCo community; assay: z-score of subpopulation abundance vs DMSO median, subpopulation auxotrophic for HU; higher = larger share of this subpopulation than in DMSO controls; settings: 10 µM; 24 h; SM minimal medium; subpopulation (auxotrophy): HU
Description: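 Fluorescent four-plasmid SeMeCo (self-establishing metabolically cooperating S. cerevisiae BY4741 community; plasmids pH-mRuby2, pL-mWasabi, pU-eCFP, pM-TagRFP657) was grown 24 h in minimal SM medium with each Selleck FDA-approved drug at 10 µM in 384-well plates. Cells were fixed and imaged by high-content confocal microscopy. For each auxotrophic subpopulation (and the prototroph), a z-score gives the deviation from the DMSO vehicle-control population median.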

| SMILES | z-score of subpopulation abundance |
| --- | --- |
| O=c1n(CCCN2CCN(c3cccc(Cl)c3)CC2)nc2ccccn12 [Trazodone HCl] | 0.33 |
| CO/N=C(\C(=O)N[C@@H]1C(=O)N2C(C(=O)O)=C(CSC(=O)c3ccco3)CS[C@H]12)c1csc(N)n1 [Ceftiofur] | 0.47 |
| CO/N=C(\C(=O)N[C@@H]1C(=O)N2C(C(=O)O)=C(CSc3nc(C)c(CC(=O)O)s3)CS[C@H]12)c1csc(N)n1 [Cefodizime Sodium] | 0.66 |
| Nc1c(CC(=O)O)cccc1C(=O)c1ccccc1 [Amfenac Sodium Monohydrate] | -0.95 |
| CC(=O)O[C@]1(C(C)=O)CC[C@H]2[C@@H]3C[C@H](C)C4=CC(=O)CC[C@]4(C)[C@H]3CC[C@@]21C [Medroxyprogesterone acetate] | 0.62 |
| Cc1ccccc1C(OCCN(C)C)c1ccccc1 (stereo not given) [Orphenadrine Citrate] | 0.14 |
| COc1ccc(C(Cl)=C(c2ccc(OC)cc2)c2ccc(OC)cc2)cc1 [Chlorotrianisene] | 0.01 |
| CC1=C(C(=O)O)N2C(=O)[C@@H](NC(=O)[C@H](N)c3ccccc3)[C@H]2SC1 [Cephalexin] | -0.74 |
| COc1ccc(Cl)cc1C(=O)NCCc1ccc(S(=O)(=O)NC(=O)NC2CCCCC2)cc1 [Glyburide (Glibenclamide)] | -0.2 |
| N=C(N)NC(=N)N1CCOCC1 [Moroxydine HCl] | -0.45 |
| COc1cc(O)c(C(=O)Nc2nc(C(=O)NCCN(C(C)C)C(C)C)cs2)cc1OC [Acotiamide] | -0.06 |
| COc1c(N2CCNC(C)C2)c(F)cc2c(=O)c(C(=O)O)cn(C3CC3)c12 (stereo not given) [Gatifloxacin] | 0.38 |
| C[C@@H](O)[C@H]1C(=O)N2C(C(=O)[O-])=C(SC3Cn4cnc[n+]4C3)[C@H](C)[C@H]12 (stereo not given in full) [Biapenem] | -0.36 |
| O=C(c1ccccc1)c1ccc2n1CCC2C(=O)O (stereo not given) [Ketorolac] | -1.29 |
| CO[C@H]1C[C@@H]2CC[C@@H](C)[C@@](O)(O2)C(=O)C(=O)N2CCCC[C@H]2C(=O)O[C@H]([C@H](C)C[C@@H]2CC[C@H](n3cnnn3)[C@H](OC)C2)CC(=O)[C@H](C)/C=C(\C)[C@@H](O)[C@@H](OC)C(=O)[C@H](C)C[C@H](C)/C=C/C=C/C=C/1C [Zotarolimus(ABT-578)] | 23.5 |
| O=C(O)c1cn(C2CC2)c2cc(N3CCNCC3)c(F)cc2c1=O [Ciprofloxacin hydrochloride hydrate] | 0.3 |
| CC1=C(C(=O)OC(C)C)C(c2cccc([N+](=O)[O-])c2)C(C(=O)OC2CN(C(c3ccccc3)c3ccccc3)C2)=C(N)N1 (stereo not given) [Azelnidipine] | 1.39 |
| Cc1ccnc(NS(=O)(=O)c2ccc(N)cc2)n1 [Sulfamerazine] | -0.3 |
| COc1ccc(C[C@H](N)C(=O)N[C@H]2[C@@H](O)[C@H](n3cnc4c(N(C)C)ncnc43)O[C@@H]2CO)cc1 [Puromycin 2HCl] | 0.15 |
| COC(=O)C1=C(C)NC(C)=C(C(=O)OC2CCCN(Cc3ccccc3)C2)C1c1cccc([N+](=O)[O-])c1 (stereo not given) [Benidipine HCl] | -0.01 |

| SMILES | z-score of subpopulation abundance |
| --- | --- |
| CSc1nc2cc(Cl)c(Oc3cccc(Cl)c3Cl)cc2[nH]1 [Triclabendazole] | 2.73 |
| CO[C@@]1(NC(=O)CSC[C@@H](N)C(=O)O)C(=O)N2C(C(=O)O)=C(CSc3nnnn3C)CS[C@@H]21 [Cefminox Sodium] | 0.16 |
| Cc1cccc(Nc2ccccc2C(=O)O)c1C [Mefenamic Acid] | 0.29 |
| CC[C@H](Nc1ncnc2[nH]cnc12)c1nc2cccc(F)c2c(=O)n1-c1ccccc1 [Idelalisib (CAL-101, GS-1101)] | 0.68 |
| CO/N=C(\C(=O)N[C@@H]1C(=O)N2C(C(=O)OCOC(=O)C(C)(C)C)=C(/C=C\c3scnc3C)CS[C@H]12)c1csc(N)n1 [Cefditoren Pivoxil] | -0.64 |
| Clc1ccc(CSC(Cn2ccnc2)c2ccc(Cl)cc2Cl)cc1 (stereo not given) [Sulconazole Nitrate] | 14.1 |
| CN(C)CCCN1c2ccccc2CCc2ccc(Cl)cc21 [Clomipramine HCl] | 0.31 |
| CN[C@H]1C(=O)N[C@@H]2Cc3ccc(cc3)Oc3cc4cc(c3O[C@@H]3O[C@H](C(=O)O)[C@@H](O)[C@H](O)[C@H]3NC(=O)CCCCCCCCC(C)C)Oc3ccc(cc3Cl)[C@@H](O)[C@@H]3NC(=O)[C@H](NC(=O)[C@@H]4NC(=O)[C@@H](NC2=O)c2cc(cc(O)c2Cl)Oc2cc1ccc2O)c1ccc(O)c(c1)-c1c(O[C@H]2O[C@H](CO)[C@@H](O)[C@H](O)[C@@H]2O)cc(O)cc1[C@@H](C(=O)NCCCN(C)C)NC3=O [Dalbavancin] | 3.63 |
| O=C(O)Cc1ccccc1Nc1c(Cl)cccc1Cl [Diclofenac Sodium] | -1.76 |
| CN[C@@H]1[C@H](O[C@H]2[C@H](O[C@H]3[C@H](O)[C@@H](O)[C@H](N=C(N)N)[C@@H](O)[C@@H]3N=C(N)N)O[C@@H](C)[C@]2(O)C=O)O[C@@H](CO)[C@H](O)[C@H]1O [Streptomycin sulfate] | 0.65 |
| CC(C)c1c(C(=O)Nc2ccccc2)c(-c2ccccc2)c(-c2ccc(F)cc2)n1CC[C@@H](O)C[C@@H](O)CC(=O)O [Atorvastatin Calcium] | 7.9 |
| Cc1cc(/C=C/c2ccc3cc(N(C)C)ccc3[n+]2C)c(C)n1-c1ccccc1 [pyrvinium] | -0.67 |
| COc1ccc(CCN(C)CCCC(C#N)(c2ccc(OC)c(OC)c2)C(C)C)cc1OC (stereo not given) [Verapamil HCl] | 0.54 |
| COCCCOc1ccnc(C[S+]([O-])c2nc3ccccc3[nH]2)c1C (stereo not given) [Rebeprazole sodium] | -0.49 |
| CC#C[C@]1(O)CC[C@H]2[C@@H]3CCC4=CC(=O)CCC4=C3[C@@H](c3ccc(N(C)C)cc3)C[C@@]21C [Mifepristone] | 0.29 |
| CC(=O)[C@H]1CC[C@H]2[C@@H]3CC=C4C[C@@H](O)CC[C@]4(C)[C@H]3CC[C@]12C [Pregnenolone] | -0.76 |
| CC(C)(C)C(=O)OCOC(=O)[C@@H]1N2C(=O)[C@@H](/N=C/N3CCCCCC3)[C@H]2SC1(C)C [Pivmecillinam hydrochloride] | -0.03 |
| CCCCN1CCCCC1C(=O)Nc1c(C)cccc1C (stereo not given) [Bupivacaine HCl] | -0.26 |
| CCN[C@@H]1C[C@H](N)[C@@H](O[C@H]2OC(CN)=CC[C@H]2N)[C@H](O)[C@H]1O[C@H]1OC[C@](C)(O)[C@H](NC)[C@H]1O [Netilmicin Sulfate] | 0.01 |
| C1N2CN3CN1CN(C2)C3 [Methenamine] | 0.2 |
